Pf Dd2 inh – P. falciparum Dd2 growth inhibition. SYBR Green, 72 h; hits give low values. activity change, % at 10 µM. 94,000 tested, 2.3% active. AID 1159554; in the data active means activity change below about -80%; inconclusive means no clear call, values can overlap the other calls
T cruzi growth-1 – inhibitors of T. cruzi proliferation; T. cruzi beta-gal in NIH3T3, GalScreen luminescence, 90 h; inhibition, % at 8.34 µM; 77,000 tested, 5.9% active; AID 624255;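 active means mean inhibition above about 93%, with at least 55% of replicates each passing it, limit read from the data, passing the limit was not always enough; inconclusive means only one of those two conditions holds; inactive means neither condition holds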
C diff growth – blocks growth of Clostridium difficile; Clostridium difficile clinical isolate growth, OD600, 24 h; hits give low values; growth activity, negative = inhibition, % at 16 µg/mL (by protocol); 86,000 tested, 0.25% active; AID 1259249;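 active means mean growth activity at or below -80% and every replicate also at or below -80%; inconclusive means mean at or below -80% but some replicate above -80%; inactive means mean growth activity above -80%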;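 further: 0% = DMSO wells and -100% = levofloxacin 16 µg/mL wells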
T cruzi growth-2 – inhibitors of T. cruzi proliferation; T. cruzi beta-gal in NIH3T3, GalScreen luminescence, 90 h; 5,600 tested, 72% active; inhibition, % at 8.35 µM; shares compounds with T cruzi growth-1;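 active means mean replicate inhibition above about 95% and at least 55% of replicates individually reaching it, limit read from the data; inconclusive means only one of the two criteria is met; inactive means neither criterion is met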
T cruzi growth-3 – Trypanosoma cruzi proliferation inhibition; shares compounds with T cruzi growth-1; T. cruzi beta-gal in NIH3T3, GalScreen luminescence, 90 h; inhibition, % at 2.09 µM; 5,600 tested, 21% active; AID 651740;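 active means mean inhibition above about 95%, with at least 55% of replicates also reaching it, limit read from the data; inconclusive means meets just one of the two conditions; inactive means meets neither condition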;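 further: plate controls were neutral control median for no effect and positive control median for full effect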
3T3 cytotox – NIH/3T3 (mouse) viability loss. shares compounds with T cruzi growth-1. NIH/3T3 viability, CellTiter-Glo ATP luminescence, 90 h. cytotoxicity (signal decrease), % at 8.35 µM. 5,600 tested, 14% active. AID 651742;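 active means mean signal decrease across replicates above about 35% based on untreated-well scatter, with enough replicates individually passing, limit read from the data; inconclusive means no rule stated though some were filed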;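 further: 0% = median of neutral control wells and 100% = median of positive control wells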
3T3 cytotox 2 – kills mouse NIH/3T3 fibroblasts | shares compounds with T cruzi growth-1 | NIH/3T3 viability, CellTiter-Glo ATP luminescence, 90 h | inhibition, % at 24.9 µM | 5,600 tested, 56% active;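 active means mean loss of cell viability signal at or above a set limit, and enough replicates individually reaching it; inconclusive means meets only the mean limit or only the replicate share; inactive means meets neither condition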;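 further: 0% = median of neutral control wells and 100% = median of positive control wells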
Starred values were filed as active, the others as inactive; u = inconclusive; x = no result shown. Compounds with a hit are over-represented: about 6.7% of the library has one in this group of screens.

SMILES	Pf Dd2 inh	T cruzi growth-1	C diff growth	T cruzi growth-2	T cruzi growth-3	3T3 cytotox	3T3 cytotox 2
COCC(=O)Nc1ccc2c(c1)[C@H]1C[C@H](CC(=O)NCc3ccccc3OC)O[C@@H](CO)[C@H]1O2	0	101*	-3	3	0	-8	-12
C[C@H](CO)N1C[C@H](C)[C@H](CN(C)C(=O)Nc2ccc(C(F)(F)F)cc2)Oc2c(cccc2N(C)C)C1=O	-11	96*	-1	91	17	3	11
COCC(=O)N(C)C[C@H]1Oc2cc(C#CCC(C)C)ccc2S(=O)(=O)N([C@@H](C)CO)C[C@@H]1C	6	57	-3	x	x	x	x
Cc1ccc(S(=O)(=O)N[C@H]2C=C[C@@H](CC(=O)NCc3ccncn3)O[C@@H]2CO)cc1	5	46	1	x	x	x	x
C[C@@H]1CN([C@H](C)CO)C(=O)c2cccc(NC(=O)c3nc4ccccc4s3)c2O[C@@H]1CN(C)Cc1ccccc1	-46	u	1	100*	50	1	26
Cc1ccc(S(=O)(=O)N[C@@H]2CC[C@@H](CCn3cc(C4(O)CCCC4)nn3)O[C@H]2CO)cc1	-27	23	-1	x	x	x	x
O=C(C[C@@H]1C=C[C@H](NS(=O)(=O)c2ccc(F)cc2)[C@@H](CO)O1)N1CCC(Cc2ccccc2)CC1	-7	52	-9	x	x	x	x
C[C@H](CO)N1C[C@H](C)[C@@H](CN(C)S(=O)(=O)c2ccc(F)cc2)OCCCC[C@H](C)Oc2ccc(NS(=O)(=O)c3ccc(F)cc3)cc2C1=O	-40	98*	-5	96*	40	66*	59*
COc1ccc(NC(=O)N(C)C[C@H]2Oc3cc(-c4cccc(C(=O)N(C)C)c4)ccc3S(=O)(=O)N([C@@H](C)CO)C[C@@H]2C)cc1	-4	x	0	x	x	x	x
COc1cccc(-c2ccc3c(c2)O[C@H](CN(C)C(=O)C2CCOCC2)[C@@H](C)CN([C@@H](C)CO)S3(=O)=O)c1	-27	x	x	x	x	x	x
OC[C@@H]1[C@@H](c2ccc(Br)cc2)[C@H]2CN(Cc3cncnc3)CCCCN12	19	66	3	x	x	x	x
COCC(=O)N(C)C[C@@H]1Oc2cc(C#CC3CCCC3)ccc2S(=O)(=O)N([C@H](C)CO)C[C@@H]1C	-22	19	x	x	x	x	x
C[C@H](CO)N1C[C@H](C)[C@@H](CN(C)C(=O)c2ccccc2F)Oc2ncc(C#Cc3ccccc3)cc2C1=O	-79	37	-5	x	x	x	x
Cc1ccccc1S(=O)(=O)N1[C@@H](C#N)[C@@H](c2ccc(C#CC3CCCC3)cc2)[C@@H]1CO	-71	x	18	x	x	x	x
O=C(C[C@H]1CC[C@@H]2[C@H](COC[C@H](O)CN2C(=O)Nc2cccc(Cl)c2)O1)N1CCCCC1	2	-62	31	x	x	x	x
O=C(NCc1ccc(F)cc1)[C@H]1[C@H](CO)[C@H]2Cn3c(cccc3=O)[C@@H]1N2	10	92	2	x	x	x	x
C[C@H](CO)N1C[C@H](C)[C@H](CN(C)Cc2ccc(Oc3ccccc3)cc2)Oc2ccc(NC(=O)C3CC3)cc2CC1=O	0	33	-10	x	x	x	x
CN1c2ccc(-c3ccccc3F)cc2[C@@H]2[C@@H](CCN2S(=O)(=O)c2ccccc2)[C@H]1CO	10	80	-6	x	x	x	x
C[C@H](CO)N1C[C@H](C)[C@H](CN(C)S(=O)(=O)c2cccs2)OCCCC[C@H](C)Oc2ccc(NS(=O)(=O)c3ccccc3)cc2C1=O	-48	x	x	x	x	x	x
CCN1[C@@H]2c3ccc(C4=CCCCC4)c(=O)n3C[C@@H]2[C@@H](CO)[C@@H]1C(=O)NC1Cc2ccccc2C1	-17	105*	17	106*	25	18	41*
C[C@H](CO)N1C[C@H](C)[C@H](CN(C)S(=O)(=O)c2ccc(Cl)cc2)Oc2c(NS(=O)(=O)c3cccs3)cccc2C1=O	-36	54	-1	x	x	x	x
CCCN(C)C[C@H]1OCCCC[C@@H](C)Oc2ccc(NC(=O)c3ccccc3)cc2C(=O)N([C@H](C)CO)C[C@H]1C	-69	63	4	x	x	x	x
CC(C)NC(=O)Nc1cccc2c1O[C@@H](CN(C)Cc1ccncc1)[C@@H](C)CN([C@H](C)CO)C2=O	-2	-3	1	x	x	x	x
COc1ccc(NC(=O)Nc2ccc3c(c2)C(=O)N([C@H](C)CO)C[C@H](C)[C@H](CN(C)C(=O)Nc2ccc(F)cc2)OCCCC[C@H](C)O3)cc1	5	73	-4	x	x	x	x
CCC(=O)N1C[C@H](C)[C@@H](OC)CN(C)C(=O)c2ccc(NC(=O)c3ccccc3)cc2OC[C@@H]1C	-10	108*	x	8	-2	18	6
SMILES	Pf Dd2 inh	T cruzi growth-1	C diff growth	T cruzi growth-2	T cruzi growth-3	3T3 cytotox	3T3 cytotox 2
Cc1cccc(-c2ccc([C@@H]3[C@H]4CN(C(=O)c5cccnc5)CCCCN4[C@H]3CO)cc2)c1	44	104*	-1	73	30	11	42*
COc1ccc2c3c([nH]c2c1)[C@@H](CO)N(Cc1ccccc1)CC31CCN(C(=O)Nc2cccc(F)c2)CC1	-73	x	26	x	x	x	x
C[C@@H]1CN([C@H](C)CO)S(=O)(=O)c2ccc(-c3ccncc3)cc2O[C@H]1CN(C)Cc1ccccn1	-31	112*	-5	94	u	u	58*
C[C@@H]1CN([C@H](C)CO)S(=O)(=O)c2ccc(C3=CCCCC3)cc2O[C@H]1CN(C)Cc1ccccc1F	-33	x	27	x	x	x	x
C[C@@H]1CN([C@H](C)CO)S(=O)(=O)c2ccc(C#CC3CCCC3)cc2O[C@@H]1CN(C)C(=O)c1cccc(F)c1	-59	123*	x	95*	u	11	103*
O=C(NC1CCCC1)N1CCCCN2[C@H](CO)[C@H](c3ccc(-c4cncnc4)cc3)[C@@H]2C1	-10	102*	-1	20	0	11	10
C/C=C/c1ccc2c(c1)O[C@@H](CN(C)C(=O)c1ccc3c(c1)OCO3)[C@@H](C)CN([C@@H](C)CO)S2(=O)=O	-25	28	3	x	x	x	x
CC(C)CC#Cc1ccc2c(c1)O[C@H](CN(C)CC1CCOCC1)[C@H](C)CN([C@H](C)CO)S2(=O)=O	-19	u	5	108*	85	22	105*
COc1ccccc1NC(=O)N1CCCCN2[C@H](C1)[C@H](c1ccc(C#CC3CCCC3)cc1)[C@@H]2CO	-7	92	-3	x	x	x	x
O=C(C[C@@H]1CC[C@@H]2[C@H](COC[C@@H](O)CN2C(=O)C2CC2)O1)NCc1ccccc1Cl	-27	0	3	x	x	x	x
O=C(Nc1cc(F)ccc1F)N1C[C@H]2[C@@H](c3ccccc31)[C@@H](CO)N2Cc1ccncc1	-26	49	2	x	x	x	x

Assay outcomes as filed in PubChem BioAssay.
